For orientation: % Inhibition means the drop in the measured response relative to a control, in per cent.

The values that follow come from article PMC4552634, “A New Set of Chemical Starting Points with Plasmodium falciparum Transmission-Blocking Potential for Antimalarial Drug Discovery” (PLoS ONE, 2015).

Each structure is given as a SMILES string. In all, about 13,000 compounds went through this assay and about 3,200 (25%) showed an effect of 50% or more. The list shows a part of the results.

This assay has as its system P. falciparum stage V gametocytes. Also on record: BacTiter-Glo ATP luminescence viability of purified stage V gametocytes in 384-well plates, per cent inhibition versus DMSO. As to conditions: 48 h, 5 µM; inhibitor.
Take `Cc1cccc(CN2CCCC3(CCN(Cc4ccccc4O)C3)C2)c1` (stereo not drawn) [TCMDC-124654]: the “% Inhibition” value came out at 29.07%.

`CC(C)(CNCc1ccc(Cl)cc1)c1nc(-c2ccc(Cl)c(O)c2)c(-c2ccncc2)[nH]1` [TCMDC-140548]: the “% Inhibition” value was -50.17%.

Regarding `O=C(NCCCCCN1CCC(c2c[nH]c3ccccc23)CC1)Nc1ccc(Cl)cc1Cl` [TCMDC-139166], the “% Inhibition” value came out at -62.24%.

As for `Cc1cc(N)c2cc(NC(=O)/C=C/c3ccccc3)ccc2n1` [TCMDC-139337], the “% Inhibition” value was found to be 92.06%.

Take `CC(=O)N(C)c1cccc(C(=O)Nc2cccc(-c3ccc(-c4nc5ccc(C(F)(F)F)cc5[nH]4)cc3)c2)c1` [TCMDC-137073]: the “% Inhibition” value came out at 81.14%.

For `CN1CCCC1CCOc1ccc2c(c1)N(C(=O)Nc1cc(Br)cc(C(F)(F)F)c1)CC2` (stereo not drawn) [TCMDC-140247], the “% Inhibition” value came out at 47.25%.

With `CCNc1cc(C(=O)N[C@@H](Cc2ccccc2)[C@H](O)CNCC(C)C)cc(N2CCCC2=O)c1` [TCMDC-138888], the “% Inhibition” value is 11.22%.

Regarding `COc1ccc(-c2ccc(NC(=O)c3cccc(Cl)c3)cc2)cc1CN(C)CCN(C)C` [TCMDC-133335], the “% Inhibition” value is on record as 14.93%.

Consider `FC(F)(F)c1ccc2nccc(NN=Cc3cccnc3)c2c1` [TCMDC-142021], for which the “% Inhibition” value is -27.85%.

In the case of `Cc1c(Cn2ncc(N3CC(C)NC(C)C3)c(Cl)c2=O)cccc1NC(=O)Nc1ccc(-c2ccccc2)cc1` (stereo not drawn) [TCMDC-141936], the “% Inhibition” value is -6.259%.

Consider `O=C(Nc1nc2cc(S(=O)(=O)NCCc3cccc(F)c3)ccc2n1CCCn1ccnc1)c1ccc(Cl)cc1` [TCMDC-141623], for which the “% Inhibition” value was -29.17%.

`CN(C)CCOc1cc(NC(=O)Nc2ccc3c(c2)CCCC3=O)ccc1I` [TCMDC-139187]: the “% Inhibition” value is reported as -8.397%.

`CNCCCCCCOc1ccc(CC(C)NCC(O)c2cccc(C(F)(F)F)c2)cc1` (centres unmarked) [TCMDC-131523]: the “% Inhibition” value is 111.6%.

Take `COc1cc(-c2ccccc2)ccc1C(=O)Nc1ccc2c(c1)N(C)CCC2` [TCMDC-141219]: the “% Inhibition” value is -85.17%.

Consider `O=c1cc(NCCCNCc2cccc(C(F)(F)F)c2Cl)[nH]c2ccccc12` [TCMDC-139421], for which the “% Inhibition” value was -19.98%.

As to `CO[C@@H]1C[C@@H](C(=O)Nc2ccccc2)N(c2ccc(C#N)c3ccccc23)C1` [TCMDC-135413], the “% Inhibition” value is on record as 86.31%.

As to `Cc1cccc2nc(-c3cccc(-c4ccc(C(=O)NCc5ccccc5S(C)(=O)=O)cc4)c3)[nH]c12` [TCMDC-132505], the “% Inhibition” value turned out to be 5.091%.

For `O=C(Nc1ccc(SC(F)(F)F)cc1)Nc1ccnc2ccccc12` [TCMDC-139287], the “% Inhibition” value amounted to 73.37%.

As for `CN1CCN(c2ccnc3ccc(NC(=O)Nc4c(Cl)cccc4Cl)cc23)CC1` [TCMDC-139352], the “% Inhibition” value is on record as -27.77%.

On to `COc1ccc(C(=O)CCC(=O)N(Cc2ccc(-c3ccc(CNCCc4ccc(S(C)(=O)=O)cc4)cn3)cc2)C2CC3CCC2C3)cc1F` (centres unmarked) [TCMDC-141515], for which the “% Inhibition” value was -37.66%.

As for `CCN(CC(C)O)C(=O)c1ccc(-c2cccc(-c3nc4cccc(C)c4[nH]3)c2)cc1` (stereo not drawn) [TCMDC-132502], the “% Inhibition” value is 84.23%.

Turning to `CN1CCC(N2CCN(Cc3cccc(-c4ccc(-c5nc6ccc(C(F)(F)F)cc6[nH]5)cc4)c3)CC2)CC1` [TCMDC-133842], the “% Inhibition” value stood at 104%.

In the case of `Cc1cc(NCCc2ccccc2)nc(NC(=NCC(=O)OC(C)(C)C)Nc2ccc(C(F)(F)F)cc2)n1` [TCMDC-138520], the “% Inhibition” value is given as -13.38%.

Turning to `CCOC(=O)c1[nH]c(-c2ccc(Cl)cc2)nc1NC(=S)NCCCN1CCOCC1` [TCMDC-138877], the “% Inhibition” value was determined as 37.64%.

Consider `N#Cc1ccc2c(c1)CCN(CCC1CCC(NC(=O)c3ccc(-c4ccccc4)s3)CC1)CC2` (centres unmarked) [TCMDC-139837], for which the “% Inhibition” value is -13.04%.

Regarding `CNC(=O)c1c(NC(=O)c2cccs2)sc2c1CCCC2` [TCMDC-125739], the “% Inhibition” value is -2.665%.

For `CC1(C)OC[C@]2(C)[C@@H](CC[C@]3(C)C4=CC(=O)CCC4CC[C@@H]23)O1` (stereo partly drawn) [TCMDC-137379], the “% Inhibition” value is listed as 35.88%.

For the compound `COc1ccc(-c2cnc3[nH]cc(-c4ccncc4)c3c2)cc1OC` [TCMDC-135853], the “% Inhibition” value worked out at 140.3%.

For `O=C(NC1CCC(CN2CCC(c3c[nH]c4ccccc34)CC2)CC1)c1cc(-c2cccc(Cl)c2)n(-c2ccc(Cl)cc2Cl)n1` (centres unmarked) [TCMDC-140353], the “% Inhibition” value was -7.21%.

With `O=C(/C=C/c1ccc(C(F)(F)F)cc1)NCCCCCN1CCN(C(=O)Nc2ccc(Cl)cc2)CC1` [TCMDC-136095], the “% Inhibition” value was determined as -21.7%.

Consider `COc1ccc(NC(=O)/C=C/c2ccccc2Cl)cc1OCCN1CCC(N2CCCC2)CC1` [TCMDC-140919], for which the “% Inhibition” value stood at -16.17%.

For the compound `Cc1ccccc1N1CCN(c2ncc(C(=O)NC3CC3)cc2Cl)CC1` [TCMDC-134602], the “% Inhibition” value was 6.226%.

Turning to `Cc1cc(=O)[nH]c(-n2nc(C)cc2NC(=O)C(c2ccccc2)c2ccccc2)n1` [TCMDC-124945], the “% Inhibition” value stood at 2.872%.

Turning to `C(=NNc1cc(-c2ccccc2)nc2ccccc12)c1cccnc1` [TCMDC-142052], the “% Inhibition” value is given as -23.81%.

For `CN(C)Cc1c(O)ccc2[nH]c(-c3cccc(F)c3)nc12` [TCMDC-136535], the “% Inhibition” value was found to be -72.73%.
